# VACV mCherry inh = inhibitors of vaccinia virus infection (mCherry reporter signal) | Vaccinia virus mCherry reporter infection, fluorescence | Potency, µM (series often up to 36.5 µM), without a hit: at the highest dose activity change, negative = inhibition, usual class: inhibitors | 0.63% of 310,000 active; calls by dose curve; tested in A549 cells; also: potency is read from the fitted curve at half-maximal effect; nearly all actives have a fitted effect of over 35% in size
# MARV entry inh = blocks Marburg virus binding to or entry into cells | 1.8% of 300,000 active | Marburg virus pseudotyped entry inhibition, cell reporter | Potency, µM (doses to about 37.8 µM), inactives show top-dose activity change, negative = inhibition, actives largely listed as inhibitors; calls by dose curve; tested in HEK293 cells; also: potency is read from the fitted curve at half-maximal effect
# HCMV inh = blocks human cytomegalovirus replication. AID 1259415. HFF cells, HCMV-luciferase reporter, 72 h; active compounds read low. activity change, negative = inhibition, % at 57.5 µM. 4.5% of 410,000 active; in the data active = activity change below about -60%; inconclusive = no clear call, values can overlap the other calls; inactive = above about -39%
#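 Human foreskin fibroblasts infected with luciferase-reporter HCMV at MOI 1 PFU/cell, compounds at two doses. Luciferase measured 72 h post infection; normalized to buffer-only basal and Salinomycin (10uM) controls.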
# Vaccinia Venus = vaccinia inhibition (Venus reporter); Potency, µM (series often up to 36.5 µM), for inactives: at the highest dose activity change, negative = inhibition, actives largely listed as inhibitors; Vaccinia virus Venus reporter expression, fluorescence; 0.46% of 330,000 active; calls by dose curve; tested in A549 cells; also: potency is read from the fitted curve at half-maximal effect; nearly all actives have a fitted effect of over 30% in size
# Lassa entry inh = Lassa virus entry inhibition | Lassa virus pseudotype entry inhibition, cell reporter | Potency, µM (doses to about 37.9 µM), for inactives: at the top dose activity change, negative = inhibition, usual class: inhibitors | 1.2% of 300,000 active | AID 540256; calls by dose curve; tested in HEK293 cells; also: potency is read from the fitted curve at half-maximal effect; nearly all actives have a fitted effect of over 50% in size
# HCV inhibitor = HCV inhibition | Huh7.5.1 HCVcc-Cre infection, luciferase reporter, 44 h | Potency, µM (doses to about 41.8 µM), inactives show at the highest dose activity change, negative = inhibition, most hits filed as inhibitors | 3.4% of 340,000 active; active = well fitted inhibition curve with a large enough effect; inconclusive = small, poorly fitted or top-dose-only effect, or another doubt; inactive = no such curve, though single readings can be large or run the other way; also: potency is read from the fitted curve at half-maximal effect
#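 Infectious HCV cell culture screen: compound-treated cells (1,000/well, pre-plated 4 h) are infected with HCVcc-Cre at roughly 0.5 moi and grown 44 h. Infection is quantified by luciferase signal after 15 min substrate incubation at room temperature.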
# The depositor's hits bear a star; i = inactive; ? = inconclusive; . = no result shown; [ ] = dose if it differs, or a comment. This is a sample that favours compounds with a hit; in the whole collection about 7.8% have one here. % is scaled to controls: 0 for no effect and ±100 for the full control effect.
SMILES,VACV mCherry inh,MARV entry inh,HCMV inh,Vaccinia Venus,Lassa entry inh,HCV inhibitor
Cn1cc([N+](=O)[O-])c(C(=O)Nc2sc3c(c2C#N)CCC3)n1,.,.,-101*,.,.,-1%
CC1CCCN(c2nc(NCc3ccco3)nc(N)c2[N+](=O)[O-])C1 (stereo not given),?,?,-102*,?,?,?
CN1CCN(CCNC(=O)c2ccc3nc(-c4ccc(F)cc4)c(-c4ccc(F)cc4)nc3c2)CC1,-26%,?,-33,?,-26%[46.1 µM],2.2µM*
COCOc1c2c(c(OCOC)c3c(OCOC)cccc13)C(=NNS(C)(=O)=O)C1=C2CCCC1,.,1%[14.2 µM],.,.,.,.
CN(c1ccc(C(=O)O)cc1)S(=O)(=O)c1ccc(Cl)cc1,.,-5%,14,-5%,15%,-11%
CCN(CC)CCNC(=O)c1ccc(NC(=O)c2cccc(S(=O)(=O)N3CCc4ccccc43)c2)cc1,?,8.9µM*,?,-26%,-4%,?
O=S(=O)(c1ccccc1)c1nc(-c2ccco2)oc1Nc1ccccc1,-18%,0%,-62*,-8%,?,-22%
CN1C[C@H](C(=O)N[C@]2(C)O[C@@]3(O)[C@@H]4CCCN4C(=O)[C@H](Cc4ccccc4)N3C2=O)CC2c3cccc4[nH]cc(c34)C[C@H]21 (stereo not given in full),-5%,.,-19,-8%,.,14%
COc1ccc(S(=O)(=O)N(CC(=O)N2CCC(C)CC2)c2ccc(C)cc2)cc1,-6%,-5%[46.1 µM],-6,-7%,7.1µM*,.
CC1=C(c2ccc(C)c(C)c2)S(=O)(=O)N=C1N1CCC(C(=O)NCc2ccc(C)o2)CC1,-16%,.,0,-6%,19%[46.1 µM],.
CCOc1ccccc1N1CCN(C(=O)c2ccc(Cl)c(S(=O)(=O)N3CCCCC3)c2)CC1,-18%,?,-38,-22%,?,10µM*
Cc1ccc(-c2csc(N/N=C/c3ccco3)n2)c(C)c1,-6%,1.8µM*,?,1%,3.3µM*,?
Cn1c(N)c(C(=O)Nc2ccc(-c3ccccc3)cc2)sc1=S,.,.,-76*,.,.,?
O=C(c1cccnc1)C1CCCN(Cc2ccc3c(c2)CN(C(=O)c2cn4ccccc4n2)CCO3)C1 (stereo not given),-13%,.,.,-2%,.,.
O=C(CN1C(=O)c2ccccc2S1(=O)=O)NC(Nc1ccccc1F)C(Cl)(Cl)Cl (stereo not given),-5%,-8%,-105*,5%,5%,2%
COc1cc(OC)cc(-c2c(-c3cccs3)c3cc(-c4ccc(OC)c(OC)c4)ccc3n2C)c1,i,.,-32,-8%,.,?
O=C(Nc1ccccc1)c1ccc(S(=O)(=O)N2CCCCC2)cc1,-12%,.,?,-16%,.,?
Ic1ccccc1CNC1C2CCN(CC2)C1C(c1ccccc1)c1ccccc1 (stereo not given),.,4.6µM*,.,.,6.5µM*,.
CSc1nnc(NC(=O)c2nc(S(=O)(=O)Cc3ccccc3F)ncc2Cl)s1,i,?,-96*,-6%,?,?
CCc1nnc(NC(=O)c2ccc3c(=O)n4c(nc3c2)CCCCC4)s1,i,-3%,-14,2%,1%,?
COc1ccc(-c2c(-c3ccccc3)c(C(=O)C(=O)NCCCN(C)C)n3ccc4cc(OC)c(OC)cc4c23)cc1OC,-32%,?,-96*,-15%,-13%,?
NC(=S)Cc1ccc(Cl)cc1Cl,-25%,?,22,-18%,15%,6%
Cc1cccc(C(=O)NNC(=O)c2ccc(S(=O)(=O)N3CCOCC3)cc2)c1,-7%,?,-75*,-23%,?,18%
COc1ccc(CNC(=O)Cn2ncc3c([nH]c4ccccc43)c2=O)cc1,1%,.,16,-5%,-10%[46.1 µM],.
Cc1ccc(CNC(=O)Cn2c(=O)n(-c3ccc(C)cc3)c(=O)c3c2c2cc(C)ccc2n3C)cc1,-1%,.,19,0%,2%[46.1 µM],.
SMILES,VACV mCherry inh,MARV entry inh,HCMV inh,Vaccinia Venus,Lassa entry inh,HCV inhibitor
O=C(NC1CCCC1)c1nc2ccccc2nc1-c1ccc(F)c(F)c1,.,.,64,.,.,.
O=C(CN1CCSC1=O)N1CCN(S(=O)(=O)c2ccc(Cl)cc2)CC1,-22%,3%,-60*,-11%,0%,1%
O=C(Nc1nc2cc3c(cc2s1)OCO3)C1CC1,-12%,?,-15,-7%,-4%,10µM*
CCc1ccc(C(=O)N2CCN(c3ccc(NC(=O)c4ccco4)cc3)CC2)cc1,-3%,18%,13,-12%,?,.
Cc1ccc(N2CCN(C(=O)c3ccccc3)CC2)c(C)c1,-15%,-6%,57,-20%,22%,-8%
CCOC(=O)/C(C#N)=C/c1c(N2CCCCCC2)nc2ccccn2c1=O,.,.,-37,.,.,?
COC1=C(C(=O)c2ccccc2)C(=O)[C@@]2(CC=C(C)C)C[C@@H]([S+](=O)([O-])c3ccccc3)C(C)(C)[C@@]1(CC=C(C)C)C2=O,.,-17%[14.2 µM],.,.,?,.
CN(C)CCNc1ncnc2c1sc1nc(-c3ccccc3)c3c(c12)CCCC3,?,10µM*,-68*,10µM*,?,?
COc1ccc(-c2cc(C(=O)N/N=C(\C)c3cccnc3)c3ccccc3n2)cc1,-13%,-20%,47,-20%,-27%,.
CN(Cc1ccccc1)[C@@H]1CC[C@@]23CCCN2C(=O)CCC[C@H]3[C@H]1Cc1ccccc1,.,.,30,.,.,.
CCOC(=O)CSc1nc2sc3c(c2c(=O)n1-c1ccc(OC)cc1)CC(C(C)C)OC3 (stereo not given),-8%,3%[46.1 µM],18,4%,7%[46.1 µM],.
COc1ccc(C(=O)OCc2ccccc2F)cc1S(=O)(=O)N1CCCC1,-7%,?,-97*,-17%,-11%,?
COCCN1CCN(C(=O)c2cnn(-c3nccc(-c4ccco4)n3)c2C(C)C)CC1,-9%,.,.,4%,.,.
Cc1cc(C)c(C(=O)/C=C/C=C/c2ccccc2)c(=O)[nH]1,-29%,5%,12,?,-14%,1%
Cc1ccc(CNC(=O)c2ccc(N3Cc4ccccc4Oc4ncccc43)s2)cc1,-10%,-12%[46.1 µM],-4,-15%,?,.
Cc1ccc(-n2nc(C(=O)N3CCN(c4ccc(F)cc4)CC3)c(=O)n(C)c2=O)cc1,-2%,.,6,-11%,-14%[46.1 µM],.
O=C(NCc1cccnc1)Nc1cccc(C(F)(F)F)c1,-14%,-3%[46.1 µM],-70*,-10%,20%[46.1 µM],-7%
CCOC(=O)c1c(NC(=O)CSc2cn(CCNC(=O)c3ccccc3OC)c3ccccc23)sc2c1CCCC2,-13%,?,-22,-5%,-2%[46.1 µM],.
CCC(Cn1nnc2ccccc2c1=O)NC(=O)Nc1cc(OC)cc(OC)c1 (stereo not given),-9%,?,12,4%,?,.
COc1cccc(Cn2cc(C)cc(NC(=O)NCc3ccccc3)c2=O)c1,.,.,11,.,.,-22%
Cc1cc(N2CCCCC2)n2ncc(-c3ccccc3)c2n1,-8%,?,-25,-19%,4.5µM*,10µM*

# Assay outcomes (PubChem BioAssay)
